# Data taken from ChEMBL document CHEMBL2218924, “A broad activity screen in support of a chemogenomic map for kinase signalling research and drug discovery” (Biochem J, 2013).
# Columns and labels:
# [1] = molecular target: T1, Ephrin type-A receptor 3 (Homo sapiens) (UniProt P29320); conditions: at 10 µM
# T1 sequence (whole entry): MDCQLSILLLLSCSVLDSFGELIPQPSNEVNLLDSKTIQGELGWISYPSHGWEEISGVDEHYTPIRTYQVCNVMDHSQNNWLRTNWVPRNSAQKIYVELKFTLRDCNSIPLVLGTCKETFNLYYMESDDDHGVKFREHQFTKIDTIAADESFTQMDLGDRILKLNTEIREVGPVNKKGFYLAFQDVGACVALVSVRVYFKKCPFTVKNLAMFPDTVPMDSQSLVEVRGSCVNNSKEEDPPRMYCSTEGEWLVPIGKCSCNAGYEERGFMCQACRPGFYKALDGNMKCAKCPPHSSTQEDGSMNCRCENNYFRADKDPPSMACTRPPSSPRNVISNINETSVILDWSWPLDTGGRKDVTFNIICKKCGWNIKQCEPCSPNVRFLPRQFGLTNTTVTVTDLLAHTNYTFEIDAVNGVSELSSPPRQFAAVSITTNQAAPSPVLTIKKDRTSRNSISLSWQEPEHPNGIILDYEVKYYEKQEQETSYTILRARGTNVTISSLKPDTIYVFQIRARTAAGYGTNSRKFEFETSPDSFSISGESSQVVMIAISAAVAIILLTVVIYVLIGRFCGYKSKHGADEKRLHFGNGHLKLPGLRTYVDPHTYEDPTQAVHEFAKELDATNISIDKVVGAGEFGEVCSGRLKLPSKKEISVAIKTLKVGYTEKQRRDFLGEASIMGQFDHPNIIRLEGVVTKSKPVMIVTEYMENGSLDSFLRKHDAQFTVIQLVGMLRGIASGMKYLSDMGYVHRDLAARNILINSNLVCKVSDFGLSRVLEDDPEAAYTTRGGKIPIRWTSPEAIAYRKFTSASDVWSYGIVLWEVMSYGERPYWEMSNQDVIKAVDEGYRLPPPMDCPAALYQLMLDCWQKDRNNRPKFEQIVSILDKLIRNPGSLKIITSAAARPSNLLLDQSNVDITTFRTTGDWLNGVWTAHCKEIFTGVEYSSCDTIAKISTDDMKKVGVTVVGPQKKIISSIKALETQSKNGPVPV
# [2] = molecular target: Ephrin type-A receptor 4 (Homo sapiens) (UniProt P54764); conditions: at 1 µM
# Chain of Ephrin type-A receptor 4 (Homo sapiens) (P54764 whole entry): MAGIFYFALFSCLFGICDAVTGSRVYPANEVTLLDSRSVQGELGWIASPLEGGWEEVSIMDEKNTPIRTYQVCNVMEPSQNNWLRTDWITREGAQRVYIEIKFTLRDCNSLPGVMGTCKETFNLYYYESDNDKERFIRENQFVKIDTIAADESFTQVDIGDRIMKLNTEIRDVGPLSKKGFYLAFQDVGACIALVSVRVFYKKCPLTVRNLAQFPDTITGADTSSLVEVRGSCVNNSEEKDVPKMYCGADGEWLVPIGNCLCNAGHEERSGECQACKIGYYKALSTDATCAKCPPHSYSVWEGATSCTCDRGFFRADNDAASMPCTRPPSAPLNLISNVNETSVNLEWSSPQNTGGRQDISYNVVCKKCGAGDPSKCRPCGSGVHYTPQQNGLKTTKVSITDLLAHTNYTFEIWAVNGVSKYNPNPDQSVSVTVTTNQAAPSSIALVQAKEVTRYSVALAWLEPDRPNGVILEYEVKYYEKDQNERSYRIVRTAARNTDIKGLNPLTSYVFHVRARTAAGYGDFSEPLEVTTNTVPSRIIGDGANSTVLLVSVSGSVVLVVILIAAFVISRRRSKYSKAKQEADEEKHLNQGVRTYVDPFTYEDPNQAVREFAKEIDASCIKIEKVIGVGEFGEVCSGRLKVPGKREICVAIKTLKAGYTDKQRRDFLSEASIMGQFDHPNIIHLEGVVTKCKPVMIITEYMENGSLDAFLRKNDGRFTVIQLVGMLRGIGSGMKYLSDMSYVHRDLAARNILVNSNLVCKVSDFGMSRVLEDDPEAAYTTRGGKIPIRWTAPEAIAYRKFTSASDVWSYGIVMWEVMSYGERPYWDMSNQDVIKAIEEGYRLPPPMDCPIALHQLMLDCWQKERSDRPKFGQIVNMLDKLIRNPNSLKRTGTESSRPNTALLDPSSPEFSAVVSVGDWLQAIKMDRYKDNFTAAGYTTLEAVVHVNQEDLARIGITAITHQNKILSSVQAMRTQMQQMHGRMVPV
# [3] = molecular target: Ephrin type-A receptor 4 (Homo sapiens) (UniProt P54764); conditions: at 10 µM
# [4] = molecular target: Ephrin type-A receptor 5 (Homo sapiens) (UniProt P54756); conditions: at 1 µM
# Chain of Ephrin type-A receptor 5 (Homo sapiens) (P54756 whole entry): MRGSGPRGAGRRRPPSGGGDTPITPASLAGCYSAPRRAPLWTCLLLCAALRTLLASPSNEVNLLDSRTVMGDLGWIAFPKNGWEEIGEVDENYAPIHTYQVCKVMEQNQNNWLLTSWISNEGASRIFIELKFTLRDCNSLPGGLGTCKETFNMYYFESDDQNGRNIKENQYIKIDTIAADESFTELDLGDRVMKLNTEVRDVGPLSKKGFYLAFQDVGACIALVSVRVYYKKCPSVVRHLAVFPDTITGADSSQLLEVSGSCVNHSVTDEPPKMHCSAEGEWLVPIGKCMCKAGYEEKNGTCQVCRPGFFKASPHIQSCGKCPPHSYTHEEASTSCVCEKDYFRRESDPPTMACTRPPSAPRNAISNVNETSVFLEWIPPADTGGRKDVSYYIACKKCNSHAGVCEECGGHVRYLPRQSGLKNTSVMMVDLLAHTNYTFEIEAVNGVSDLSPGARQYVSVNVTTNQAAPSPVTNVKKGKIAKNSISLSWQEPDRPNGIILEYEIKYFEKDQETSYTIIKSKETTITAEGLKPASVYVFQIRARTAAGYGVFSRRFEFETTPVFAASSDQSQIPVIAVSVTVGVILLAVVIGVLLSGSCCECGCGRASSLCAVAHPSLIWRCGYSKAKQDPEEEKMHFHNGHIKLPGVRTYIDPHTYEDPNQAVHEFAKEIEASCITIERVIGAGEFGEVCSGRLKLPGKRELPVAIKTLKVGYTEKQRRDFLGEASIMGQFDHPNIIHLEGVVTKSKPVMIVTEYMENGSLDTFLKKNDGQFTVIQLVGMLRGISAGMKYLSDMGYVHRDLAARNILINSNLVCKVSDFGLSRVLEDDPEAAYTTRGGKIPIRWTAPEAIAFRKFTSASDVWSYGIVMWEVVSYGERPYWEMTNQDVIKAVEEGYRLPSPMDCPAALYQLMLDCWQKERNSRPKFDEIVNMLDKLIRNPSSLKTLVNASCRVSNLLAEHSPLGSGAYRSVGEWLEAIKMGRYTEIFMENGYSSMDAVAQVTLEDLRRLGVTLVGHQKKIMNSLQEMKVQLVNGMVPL
# [5] = molecular target: Ephrin type-A receptor 5 (Homo sapiens) (UniProt P54756); conditions: at 10 µM
# [6] = molecular target: Ephrin type-A receptor 7 (Homo sapiens) (UniProt Q15375); conditions: at 1 µM
# Chain of Ephrin type-A receptor 7 (Homo sapiens) (Q15375 28-998 limits assumed): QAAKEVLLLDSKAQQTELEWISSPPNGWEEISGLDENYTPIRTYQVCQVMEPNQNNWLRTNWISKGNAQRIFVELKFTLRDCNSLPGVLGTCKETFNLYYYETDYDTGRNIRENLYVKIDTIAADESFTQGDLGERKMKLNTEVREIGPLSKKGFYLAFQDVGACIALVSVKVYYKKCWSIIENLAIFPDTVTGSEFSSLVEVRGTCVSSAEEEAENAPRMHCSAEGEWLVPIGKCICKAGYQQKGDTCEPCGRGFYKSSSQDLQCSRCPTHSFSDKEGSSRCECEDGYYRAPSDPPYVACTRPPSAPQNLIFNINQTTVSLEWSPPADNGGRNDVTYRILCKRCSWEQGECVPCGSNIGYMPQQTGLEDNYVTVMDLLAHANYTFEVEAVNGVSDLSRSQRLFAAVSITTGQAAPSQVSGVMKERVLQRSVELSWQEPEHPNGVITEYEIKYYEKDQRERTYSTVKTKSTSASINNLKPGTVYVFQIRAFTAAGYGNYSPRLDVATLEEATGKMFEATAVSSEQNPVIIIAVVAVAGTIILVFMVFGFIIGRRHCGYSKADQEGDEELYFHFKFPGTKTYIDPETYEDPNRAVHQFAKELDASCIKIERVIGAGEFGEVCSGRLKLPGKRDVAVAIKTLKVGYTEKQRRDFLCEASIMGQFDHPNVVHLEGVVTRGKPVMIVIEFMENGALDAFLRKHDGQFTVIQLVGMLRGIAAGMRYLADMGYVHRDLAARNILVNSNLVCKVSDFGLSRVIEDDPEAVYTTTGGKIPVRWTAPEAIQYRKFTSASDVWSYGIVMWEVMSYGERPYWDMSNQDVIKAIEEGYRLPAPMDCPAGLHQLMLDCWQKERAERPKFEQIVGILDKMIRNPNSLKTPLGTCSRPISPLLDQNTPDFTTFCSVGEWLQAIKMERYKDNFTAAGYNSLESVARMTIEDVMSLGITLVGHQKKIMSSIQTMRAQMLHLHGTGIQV
# [7] = molecular target: Ephrin type-A receptor 7 (Homo sapiens) (UniProt Q15375); conditions: at 10 µM
# [8] = molecular target: T2, Ephrin type-A receptor 8 (Homo sapiens) (UniProt P29322); conditions: at 1 µM
# T2 sequence (whole entry): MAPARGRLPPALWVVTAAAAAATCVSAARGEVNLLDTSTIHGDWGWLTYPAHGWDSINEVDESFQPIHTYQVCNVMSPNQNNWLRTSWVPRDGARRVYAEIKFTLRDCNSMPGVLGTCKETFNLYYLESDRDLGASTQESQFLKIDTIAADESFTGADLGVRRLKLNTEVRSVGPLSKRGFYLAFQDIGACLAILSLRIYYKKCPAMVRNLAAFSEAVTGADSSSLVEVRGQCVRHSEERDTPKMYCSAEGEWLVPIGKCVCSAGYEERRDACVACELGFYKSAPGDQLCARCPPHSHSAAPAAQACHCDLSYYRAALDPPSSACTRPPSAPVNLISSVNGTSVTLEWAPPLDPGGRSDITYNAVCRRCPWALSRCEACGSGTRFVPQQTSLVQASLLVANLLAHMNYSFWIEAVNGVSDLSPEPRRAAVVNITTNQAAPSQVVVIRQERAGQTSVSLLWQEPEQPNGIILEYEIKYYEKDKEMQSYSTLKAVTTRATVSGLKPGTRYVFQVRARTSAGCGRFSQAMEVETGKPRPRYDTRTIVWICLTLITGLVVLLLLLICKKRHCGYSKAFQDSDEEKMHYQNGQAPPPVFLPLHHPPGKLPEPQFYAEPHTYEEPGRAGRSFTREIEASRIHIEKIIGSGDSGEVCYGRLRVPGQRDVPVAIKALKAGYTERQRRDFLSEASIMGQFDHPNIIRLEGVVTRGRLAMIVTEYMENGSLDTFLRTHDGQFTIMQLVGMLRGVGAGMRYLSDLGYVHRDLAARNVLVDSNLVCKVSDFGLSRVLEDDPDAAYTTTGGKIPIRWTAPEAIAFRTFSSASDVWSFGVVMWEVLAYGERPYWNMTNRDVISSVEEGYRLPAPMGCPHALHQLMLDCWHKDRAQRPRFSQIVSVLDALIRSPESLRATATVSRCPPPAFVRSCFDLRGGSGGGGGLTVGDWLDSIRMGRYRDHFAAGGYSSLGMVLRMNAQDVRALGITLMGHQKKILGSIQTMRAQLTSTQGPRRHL
# [9] = molecular target: T2, Ephrin type-A receptor 8 (Homo sapiens); conditions: at 10 µM
# [10] = molecular target: T3, Ephrin type-B receptor 1 (Homo sapiens) (UniProt P54762); conditions: at 1 µM
# T3 sequence (whole entry): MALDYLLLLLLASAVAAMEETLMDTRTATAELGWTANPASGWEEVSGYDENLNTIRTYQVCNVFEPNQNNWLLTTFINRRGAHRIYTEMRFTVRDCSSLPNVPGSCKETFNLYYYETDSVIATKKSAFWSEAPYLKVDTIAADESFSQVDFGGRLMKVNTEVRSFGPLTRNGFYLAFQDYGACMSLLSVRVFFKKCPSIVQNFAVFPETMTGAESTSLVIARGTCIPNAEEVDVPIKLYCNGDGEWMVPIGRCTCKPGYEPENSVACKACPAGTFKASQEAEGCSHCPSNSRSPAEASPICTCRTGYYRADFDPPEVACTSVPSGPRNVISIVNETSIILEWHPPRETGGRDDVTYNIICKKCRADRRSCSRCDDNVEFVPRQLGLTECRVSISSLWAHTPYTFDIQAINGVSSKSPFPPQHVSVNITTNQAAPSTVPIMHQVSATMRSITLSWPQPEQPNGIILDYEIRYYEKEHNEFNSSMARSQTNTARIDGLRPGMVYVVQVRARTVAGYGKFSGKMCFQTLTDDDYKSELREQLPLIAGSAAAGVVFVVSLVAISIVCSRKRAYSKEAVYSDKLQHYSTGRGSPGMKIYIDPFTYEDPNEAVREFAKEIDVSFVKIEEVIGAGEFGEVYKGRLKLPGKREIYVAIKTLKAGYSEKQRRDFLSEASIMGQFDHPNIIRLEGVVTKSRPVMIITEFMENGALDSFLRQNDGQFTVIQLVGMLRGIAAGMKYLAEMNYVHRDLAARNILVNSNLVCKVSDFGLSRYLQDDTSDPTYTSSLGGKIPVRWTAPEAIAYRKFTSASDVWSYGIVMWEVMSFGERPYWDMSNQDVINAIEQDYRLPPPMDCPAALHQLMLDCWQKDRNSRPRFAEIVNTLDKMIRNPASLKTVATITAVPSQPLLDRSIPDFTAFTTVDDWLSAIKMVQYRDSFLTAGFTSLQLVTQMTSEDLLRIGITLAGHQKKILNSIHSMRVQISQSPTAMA
compound,measurement,setting,value
CN(C)c1ccc(/C=C2\C(=O)Nc3ccccc32)cc1,residual activity,[1],100%
same,residual activity,[2],115%
same,residual activity,[3],109%
same,residual activity,[4],108%
same,residual activity,[5],112%
same,residual activity,[6],104%
same,residual activity,[7],89%
same,residual activity,[8],102%
same,residual activity,[9],98%
same,residual activity,[10],100%
